Bioassay records: PubChem BioAssay, National Center for Advancing Translational Sciences (NCATS)
In the library only some 12% were active in any assay of this set; here they are far more common.
RORgamma inh – ROR gamma (mouse) transcription inhibition | P51450 | Drosophila S2 Gal4-RORgamma UAS-luciferase reporter, 20 h | 310,000 tested, 5.4% active | AID 2551 | Potency, µM (highest dose often 53.6 µM), without a hit: at the highest dose activity change, negative = inhibition, usual class: inhibitors; note: nearly all actives have a fitted effect of over 60% in size
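Stable Schneider cell line, Gal4 DNA-binding domain fused to ROR gamma, UAS-luciferase. Cmpd 1 hr RT → CuSO4 700 uM final → 20 hr RT → luciferase reagent 10 min → luminescence.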
PLK1 PBD block – PLK1 (human) polo-box domain binding inhibition. 360,000 tested, 2.8% active. P53350. Potency, µM, without a hit: max response, negative = inhibition, most hits filed as inhibitors. Plk1 PBD binding of FITC phosphopeptide, fluorescence polarization; note: series mostly up to about 57 µM; nearly all actives have a fitted effect of over 65% in size
Target sequence (P53350 whole entry, looked up, the tested form may be a part): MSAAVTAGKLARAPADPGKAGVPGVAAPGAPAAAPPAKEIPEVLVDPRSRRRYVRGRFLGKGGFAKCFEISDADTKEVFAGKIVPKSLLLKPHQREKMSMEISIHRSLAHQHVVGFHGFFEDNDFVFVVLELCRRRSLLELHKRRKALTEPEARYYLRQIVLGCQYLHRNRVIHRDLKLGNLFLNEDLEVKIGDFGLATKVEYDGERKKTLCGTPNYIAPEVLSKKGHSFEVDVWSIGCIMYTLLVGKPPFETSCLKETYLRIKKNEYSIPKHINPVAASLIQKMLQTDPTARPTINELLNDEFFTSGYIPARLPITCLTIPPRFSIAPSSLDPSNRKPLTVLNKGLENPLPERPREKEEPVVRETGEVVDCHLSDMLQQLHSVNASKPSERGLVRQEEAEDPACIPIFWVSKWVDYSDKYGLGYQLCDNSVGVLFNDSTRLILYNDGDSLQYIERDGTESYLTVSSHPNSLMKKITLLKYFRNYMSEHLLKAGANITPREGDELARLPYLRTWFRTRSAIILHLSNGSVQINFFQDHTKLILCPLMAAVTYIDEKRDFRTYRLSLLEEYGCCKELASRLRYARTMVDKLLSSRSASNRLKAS
ALDH1A1 block – blocks purified human ALDH1A1 activity. P00352. Purified ALDH1A1, NADH fluorescence, propionaldehyde substrate. Potency, µM (top dose mostly 75.3 µM), for inactives: at the top dose activity, negative = inhibition, actives largely listed as inhibitors. 220,000 tested, 7.3% active; active = well fitted inhibition curve with a large enough effect, not every such curve was filed as active; inconclusive = small, poorly fitted or top-dose-only effect, or another doubt; inactive = no such curve, though single readings can be large or run the other way;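 note: plate controls were no enzyme wells and a reference inhibitor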
Sfp PPTase inh – inhibitors of Bacillus subtilis Sfp phosphopantetheinyl transferase | Q9F4F7 | Biochemical Sfp PPTase activity, qHTS | Potency, µM, without a hit: largest response in the series, negative = inhibition, usual class: inhibitors | 310,000 tested, 3.5% active | AID 1490;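 note: the enzyme is Sfp with the accession as filed and its product quenches rhodamine fluorescence; 0% = enzyme reaction without inhibitor and -100% = no enzyme wells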
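Reaction rates are the 30-min fluorescence difference (ex 525, em 598 nm) in wells containing 15 nM Sfp, 5 uM rhodamine-CoA and 12.5 uM BHQ-2-YbbR at pH 7.6 with 10 mM MgCl2.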
Gal4-VP16 FLuc – Gal4-VP16 reporter inhibition counter-screen. 310,000 tested, 3.5% active. Drosophila S2 Gal4-VP16 UAS-luciferase, luminescence, 20 h. Potency, µM (series often up to 53.6 µM), without a hit: top-dose activity, negative = inhibition, hits mostly inhibitors;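 note: Gal4-VP16 expression switched on by copper sulfate through the metallothionein promoter; nearly all actives have a fitted effect of over 50% in size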
Active calls of the source: *; [ ] = dose if it differs, or a comment. Unless noted, calls come from the whole dose curve; as a rule, active = well fitted curve in the direction sought with a large enough effect; inconclusive = small, poorly fitted or top-dose-only effect, or another doubt; inactive = no such curve, though single readings can be large; an effect the other way counts as inactive or inconclusive. Unless noted, % is set by controls: 0 for no effect and ±100 for the full control effect; potency is the fitted concentration of half-maximal effect.

Screening Cc1noc(C)c1C(=O)N1CCC1(C)C(=O)NS(=O)(=O)c1cccc(F)c1 (stereo not drawn) returned PLK1 PBD block -4%.
For S=c1[nH]cnc2scc(-c3ccc(Cl)cc3)c12 the results were RORgamma inh 0.45µM*, PLK1 PBD block 8.4µM*, Sfp PPTase inh -20% and Gal4-VP16 FLuc 1µM*.
Screening C[C@H]1CNC(=O)c2c(C(=O)Nc3ccc(CNC(=O)OC(C)(C)C)cc3)ncn21 returned PLK1 PBD block 4%.
For Cc1cc(C)nc(NS(=O)(=O)c2ccc(NC(=O)CSc3nc4ccccc4[nH]3)cc2)n1 the results were RORgamma inh 23%, PLK1 PBD block -15%, ALDH1A1 block 20µM*, Sfp PPTase inh 10% and Gal4-VP16 FLuc 4µM*.
Screening O=C(Nc1ccc(-c2nc3cccnc3s2)cc1)C1CCCO1 (stereo not drawn) returned RORgamma inh 18µM*, PLK1 PBD block 2%, ALDH1A1 block inconclusive, Sfp PPTase inh 2% and Gal4-VP16 FLuc 11µM*.
`CSc1nc(S(=O)(=O)c2ccc(C)cc2)c(N2CCOCC2)s1` gave PLK1 PBD block -22%.
Screening C/C(=N\NC(=S)NCc1ccccc1)c1ccc2ccccc2c1OC(F)F returned RORgamma inh 2.2µM*, PLK1 PBD block 0%, ALDH1A1 block 3%, Sfp PPTase inh 24% and Gal4-VP16 FLuc 2.2µM*.
For C[C@@H](/C=C\c1cccc(Oc2ccc(F)cc2)c1)N(O)C(N)=O the results were RORgamma inh -21%, ALDH1A1 block inconclusive, Sfp PPTase inh inconclusive and Gal4-VP16 FLuc -1%.
`C[C@H](CO)N1C[C@H](C)[C@@H](CN(C)Cc2ccc(C(=O)Nc3ccccc3N)cc2)Oc2c(NC(=O)C3CCCCC3)cccc2C1=O` gave PLK1 PBD block -1%.
Screening C=CC[C@@H](CC(=O)OC(C)(C)C)C(=O)OC[C@@H]1CCCN1C(=O)[C@@H](CC=C)CC(=O)N(CCO)Cc1ccccc1 returned PLK1 PBD block -13%.
For Cc1n[nH]c(=S)n1/N=C/c1cccc(OCc2ccccc2)c1 the results were RORgamma inh 36%, PLK1 PBD block -17%, ALDH1A1 block -9%, Sfp PPTase inh inconclusive and Gal4-VP16 FLuc -7%.
Brc1csc(/C=N/Nc2nc3ccccc3s2)c1 was read as RORgamma inh 0.56µM*, PLK1 PBD block 10%, ALDH1A1 block 4%, Sfp PPTase inh inconclusive and Gal4-VP16 FLuc 1.3µM*.
Cc1ccc(C(=O)Cn2cnc3ccccc3c2=O)cc1 was read as RORgamma inh -13%, PLK1 PBD block 30µM*, ALDH1A1 block -1%, Sfp PPTase inh 1% and Gal4-VP16 FLuc -10%.
`Cc1ccc(N2CC(C(=O)Nc3cccc(S(=O)(=O)N4CCOCC4)c3)CC2=O)cc1` (stereo not drawn) gave PLK1 PBD block -1%.
`COC(=O)C1(C(C)=O)CC2=CC[C@@H]3C(=O)N(c4ccccc4)C(=O)[C@@H]3[C@@H]2Cc2ccccc2[C@@H]1C[N+](=O)[O-]` (stereo partly drawn) gave RORgamma inh 0%, ALDH1A1 block -9%, Sfp PPTase inh 14% and Gal4-VP16 FLuc -8%.
Screening O=C(O)c1cc(N2C(=O)C=CC2=O)cc(N2C(=O)C=CC2=O)c1 returned PLK1 PBD block 2.7µM*.
`CNC(=O)c1c(NC(=O)c2ccc(S(=O)(=O)N3CCCCC3)cc2)sc2c1CCN(C(C)C)C2` gave RORgamma inh 16%, PLK1 PBD block 10%, Sfp PPTase inh 13% and Gal4-VP16 FLuc -4%.
`CCN(CC(=O)Nc1ccc(C(=O)Nc2ccc(OC)cc2)cc1)Cc1nc2ccccc2c(=O)[nH]1` gave RORgamma inh 3.2µM*, PLK1 PBD block 5%, Sfp PPTase inh -28% and Gal4-VP16 FLuc inconclusive.
Screening O=c1c2c([nH]n1-c1ccccc1)CCCC2 returned RORgamma inh -18%, PLK1 PBD block -9%, ALDH1A1 block -10%, Sfp PPTase inh 8% and Gal4-VP16 FLuc -1%.
`O=C(c1ccc(-c2ccccc2)cc1)C1CCCN(Cc2ccncc2)C1` (stereo not drawn) gave RORgamma inh 11µM*, PLK1 PBD block -12%, ALDH1A1 block inconclusive, Sfp PPTase inh inconclusive and Gal4-VP16 FLuc 0%.
For Cc1noc(C)c1NC(=O)N(C)C[C@H]1OCCCC[C@@H](C)Oc2ccc(NS(=O)(=O)c3ccccc3)cc2C(=O)N([C@H](C)CO)C[C@@H]1C the results were PLK1 PBD block -10%.
`Cc1sc2nc(CN(Cc3cccs3)C(=O)C3CC3)[nH]c(=O)c2c1C` gave RORgamma inh 11µM*, PLK1 PBD block 19%, ALDH1A1 block inconclusive, Sfp PPTase inh 8% and Gal4-VP16 FLuc -29%.
`CC(=O)c1ccc(Nc2c3ccccc3cc3occc23)cc1` gave RORgamma inh 11%, Sfp PPTase inh -16% and Gal4-VP16 FLuc -16%.
`CC(=O)NN1C(=O)/C(=C/c2ccc(C(C)C)cc2)SC1=S` gave RORgamma inh 5%, PLK1 PBD block -5%, ALDH1A1 block 4µM*, Sfp PPTase inh -13% and Gal4-VP16 FLuc 23%.
`Cn1cccc([N+](=O)[O-])c1=O` gave PLK1 PBD block -7%.
For CCOCCCNC(=O)C(NC(=O)Cc1cccs1)c1ccc(OC)cc1 (stereo not drawn) the results were RORgamma inh 11%, PLK1 PBD block 2%, ALDH1A1 block 1%, Sfp PPTase inh 28% and Gal4-VP16 FLuc 3%.
COc1ccc(NC(=O)c2sccc2OS(=O)(=O)N(C)C)cc1 was read as RORgamma inh -1%, PLK1 PBD block -4%, ALDH1A1 block 7%, Sfp PPTase inh 14% and Gal4-VP16 FLuc 7%.
For CCCn1cc(S(=O)(=O)CC(=O)N2CCc3ccccc32)c2ccccc21 the results were RORgamma inh -4%[0.365 µM], PLK1 PBD block 30µM*, ALDH1A1 block inconclusive and Sfp PPTase inh -4%.
CS(=O)(=O)Nc1cccc2cccnc12 was read as RORgamma inh 6.3µM*, PLK1 PBD block 1%, ALDH1A1 block -1%, Sfp PPTase inh inconclusive and Gal4-VP16 FLuc 7.9µM*.
CCCn1nc(-c2ccccc2)c2nc3ccccc3nc21 was read as RORgamma inh -14%, PLK1 PBD block 17µM*, ALDH1A1 block -1%, Sfp PPTase inh 19% and Gal4-VP16 FLuc 3%.
Screening COc1ccc(CCN(C)C2CC(=O)N(c3ccccc3)C2=O)cc1OC (stereo not drawn) returned RORgamma inh inconclusive, PLK1 PBD block 4%, Sfp PPTase inh -5% and Gal4-VP16 FLuc 16µM*.
Screening CCOC(=O)/C(C#N)=C/c1cn(CCC(=O)O)nc1-c1ccccc1 returned RORgamma inh -2%, PLK1 PBD block 30µM*, ALDH1A1 block -1%, Sfp PPTase inh 11% and Gal4-VP16 FLuc 0%.
